40 sequences from paper PMC12820563, “FoxP3 forms a head-to-head dimer in vivo and stabilizes its multimerization on adjacent microsatellites” can be followed below.

In all, about 16,000 sequences were measured (“rpm ratio (pull-down/input)”: median about 0.94, highest 2% from about 1.7 on). The sample holds the highest values, similar sequences and a random draw of the others, so the mix is not that of the screen.

This assay addresses T1, MBP-FoxP1dN (Mus musculus, UniProt P58462 326-579).
T1 sequence: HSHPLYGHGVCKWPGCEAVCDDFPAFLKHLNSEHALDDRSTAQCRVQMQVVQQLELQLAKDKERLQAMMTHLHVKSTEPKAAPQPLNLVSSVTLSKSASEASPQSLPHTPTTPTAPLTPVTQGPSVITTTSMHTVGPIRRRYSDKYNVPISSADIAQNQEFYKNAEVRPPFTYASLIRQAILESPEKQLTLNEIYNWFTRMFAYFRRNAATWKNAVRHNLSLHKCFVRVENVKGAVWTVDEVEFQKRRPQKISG
The assay can be described thus: PD-seq (MBP pull-down with sequencing); 20 mM Tris-HCl pH 7.5, 100 mM NaCl, 1.5 mM MgCl2, 0.4 uM protein, 0.1 uM dsDNA library, 30 min, room temperature, amylose pull-down; high values mean tight binding. Conditions: protein: recombinant; tags: His6-MBP; chain copies: 2; dsDNA, one strand shown. An outline of the steps: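 Binding is the reads-per-million enrichment of pull-down relative to input, pooled across replicates. For this, 0.4 µM His6-MBP-tagged mouse FoxP3 or FoxP1 fragment lacking the N-terminus, made in E. coli, was incubated with 0.1 µM Klenow-filled double-stranded degenerate DNA library for 30 min at room temperature in Tris pH 7.5 buffer with NaCl and MgCl2. Complexes bound to amylose resin were washed three times before proteinase K released the DNA for PCR barcoding and Illumina sequencing.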
For “GATGATTGTTCTCCCAGCTGATGAATTTTTTGCTTCGAGTAAACAAATTTTCCTAATCTTTCTGTTCAAGCGCCATCTAC”, the binding signal is 0.938 RPM ratio (pull-down/input).
Turning to “GATGATTGTTCTCCCAGCTGATGAATTCAACGCGTCGAGTAAACAAATTTTCCTAATCTTTCTGTTCAAGCGCCATCTAC”, the binding signal was 0.959 RPM ratio (pull-down/input).
The figure for “GATGATTGTTCTCCCAGCTGATGAATTGATCTAATCGAGTAAACAAATTTTCCTAATCTTTCTGTTCAAGCGCCATCTAC” is 1.19 RPM ratio (pull-down/input); for “GATGATTGTTCTCCCAGCTGATGAATTGCCGTGCTCGAGTAAACAAATTTTCCTAATCTTTCTGTTCAAGCGCCATCTAC” it is 0.904 RPM ratio (pull-down/input); for “GATGATTGTTCTCCCAGCTGATGAATTTTCACAATCGAGTAAACAAATTTTCCTAATCTTTCTGTTCAAGCGCCATCTAC” it is 1.29 RPM ratio (pull-down/input).
The figure for “GATGATTGTTCTCCCAGCTGATGAATTATTGTTATCGAGTAAACAAATTTTCCTAATCTTTCTGTTCAAGCGCCATCTAC” is 2.83 RPM ratio (pull-down/input); for “GATGATTGTTCTCCCAGCTGATGAATTATTTGCATCGAGTAAACAAATTTTCCTAATCTTTCTGTTCAAGCGCCATCTAC” it is 1.89 RPM ratio (pull-down/input); for “GATGATTGTTCTCCCAGCTGATGAATTTTTGTGTTCGAGTAAACAAATTTTCCTAATCTTTCTGTTCAAGCGCCATCTAC” it is 1.95 RPM ratio (pull-down/input).
Then “GATGATTGTTCTCCCAGCTGATGAATTTGTGATTTCGAGTAAACAAATTTTCCTAATCTTTCTGTTCAAGCGCCATCTAC”, with 1.41 RPM ratio (pull-down/input).
As to “GATGATTGTTCTCCCAGCTGATGAATTAAACAGGTCGAGTAAACAAATTTTCCTAATCTTTCTGTTCAAGCGCCATCTAC”, the binding signal is 1.21 RPM ratio (pull-down/input).
The figure for “GATGATTGTTCTCCCAGCTGATGAATTTCGAATCTCGAGTAAACAAATTTTCCTAATCTTTCTGTTCAAGCGCCATCTAC” is 0.83 RPM ratio (pull-down/input); for “GATGATTGTTCTCCCAGCTGATGAATTTTTTTGGTCGAGTAAACAAATTTTCCTAATCTTTCTGTTCAAGCGCCATCTAC” it is 0.952 RPM ratio (pull-down/input); for “GATGATTGTTCTCCCAGCTGATGAATTTACGTAATCGAGTAAACAAATTTTCCTAATCTTTCTGTTCAAGCGCCATCTAC” it is 1.82 RPM ratio (pull-down/input).
Then “GATGATTGTTCTCCCAGCTGATGAATTCGTGTTTTCGAGTAAACAAATTTTCCTAATCTTTCTGTTCAAGCGCCATCTAC”, with 2.29 RPM ratio (pull-down/input); and “GATGATTGTTCTCCCAGCTGATGAATTTGCTGTTTCGAGTAAACAAATTTTCCTAATCTTTCTGTTCAAGCGCCATCTAC”, with 1.33 RPM ratio (pull-down/input).
In the case of “GATGATTGTTCTCCCAGCTGATGAATTCGTTGGGTCGAGTAAACAAATTTTCCTAATCTTTCTGTTCAAGCGCCATCTAC”, the binding signal was 0.781 RPM ratio (pull-down/input).
The figure for “GATGATTGTTCTCCCAGCTGATGAATTACAAGGTTCGAGTAAACAAATTTTCCTAATCTTTCTGTTCAAGCGCCATCTAC” is 1.09 RPM ratio (pull-down/input).
Then “GATGATTGTTCTCCCAGCTGATGAATTTCTGTGTTCGAGTAAACAAATTTTCCTAATCTTTCTGTTCAAGCGCCATCTAC”, with 1.23 RPM ratio (pull-down/input).
With “GATGATTGTTCTCCCAGCTGATGAATTCATATTTTCGAGTAAACAAATTTTCCTAATCTTTCTGTTCAAGCGCCATCTAC”, the binding signal is 1.74 RPM ratio (pull-down/input).
In the case of “GATGATTGTTCTCCCAGCTGATGAATTTATTTAGTCGAGTAAACAAATTTTCCTAATCTTTCTGTTCAAGCGCCATCTAC”, the binding signal is 1.76 RPM ratio (pull-down/input).
Then “GATGATTGTTCTCCCAGCTGATGAATTTTTCGCGTCGAGTAAACAAATTTTCCTAATCTTTCTGTTCAAGCGCCATCTAC”, with 1.01 RPM ratio (pull-down/input).
Then “GATGATTGTTCTCCCAGCTGATGAATTCATTGCATCGAGTAAACAAATTTTCCTAATCTTTCTGTTCAAGCGCCATCTAC”, with 1.24 RPM ratio (pull-down/input); and “GATGATTGTTCTCCCAGCTGATGAATTTTTGATATCGAGTAAACAAATTTTCCTAATCTTTCTGTTCAAGCGCCATCTAC”, with 1.17 RPM ratio (pull-down/input); and “GATGATTGTTCTCCCAGCTGATGAATTTTATGAATCGAGTAAACAAATTTTCCTAATCTTTCTGTTCAAGCGCCATCTAC”, with 0.942 RPM ratio (pull-down/input).
The figure for “GATGATTGTTCTCCCAGCTGATGAATTGTCCCTCTCGAGTAAACAAATTTTCCTAATCTTTCTGTTCAAGCGCCATCTAC” is 0.967 RPM ratio (pull-down/input); for “GATGATTGTTCTCCCAGCTGATGAATTCTCCCAATCGAGTAAACAAATTTTCCTAATCTTTCTGTTCAAGCGCCATCTAC” it is 0.958 RPM ratio (pull-down/input); for “GATGATTGTTCTCCCAGCTGATGAATTGCTGTTATCGAGTAAACAAATTTTCCTAATCTTTCTGTTCAAGCGCCATCTAC” it is 1.85 RPM ratio (pull-down/input).
For “GATGATTGTTCTCCCAGCTGATGAATTATCTGTATCGAGTAAACAAATTTTCCTAATCTTTCTGTTCAAGCGCCATCTAC”, the binding signal was 1.1 RPM ratio (pull-down/input).
Then “GATGATTGTTCTCCCAGCTGATGAATTCCCTCCATCGAGTAAACAAATTTTCCTAATCTTTCTGTTCAAGCGCCATCTAC”, with 0.855 RPM ratio (pull-down/input); and “GATGATTGTTCTCCCAGCTGATGAATTTGTCTTCTCGAGTAAACAAATTTTCCTAATCTTTCTGTTCAAGCGCCATCTAC”, with 1.16 RPM ratio (pull-down/input); and “GATGATTGTTCTCCCAGCTGATGAATTCCTTTAGTCGAGTAAACAAATTTTCCTAATCTTTCTGTTCAAGCGCCATCTAC”, with 0.819 RPM ratio (pull-down/input).
The figure for “GATGATTGTTCTCCCAGCTGATGAATTTGTGTGATCGAGTAAACAAATTTTCCTAATCTTTCTGTTCAAGCGCCATCTAC” is 1.3 RPM ratio (pull-down/input); for “GATGATTGTTCTCCCAGCTGATGAATTCGATTGCTCGAGTAAACAAATTTTCCTAATCTTTCTGTTCAAGCGCCATCTAC” it is 0.842 RPM ratio (pull-down/input).
Then “GATGATTGTTCTCCCAGCTGATGAATTATCGGTATCGAGTAAACAAATTTTCCTAATCTTTCTGTTCAAGCGCCATCTAC”, with 1.02 RPM ratio (pull-down/input); and “GATGATTGTTCTCCCAGCTGATGAATTTCTTTCGTCGAGTAAACAAATTTTCCTAATCTTTCTGTTCAAGCGCCATCTAC”, with 0.887 RPM ratio (pull-down/input); and “GATGATTGTTCTCCCAGCTGATGAATTGTCAATATCGAGTAAACAAATTTTCCTAATCTTTCTGTTCAAGCGCCATCTAC”, with 2.23 RPM ratio (pull-down/input).
As to “GATGATTGTTCTCCCAGCTGATGAATTCTGTTTGTCGAGTAAACAAATTTTCCTAATCTTTCTGTTCAAGCGCCATCTAC”, the binding signal is 2.36 RPM ratio (pull-down/input).
In the case of “GATGATTGTTCTCCCAGCTGATGAATTGCCAATGTCGAGTAAACAAATTTTCCTAATCTTTCTGTTCAAGCGCCATCTAC”, the binding signal was 0.943 RPM ratio (pull-down/input).
Consider “GATGATTGTTCTCCCAGCTGATGAATTCCACCACTCGAGTAAACAAATTTTCCTAATCTTTCTGTTCAAGCGCCATCTAC”, for which the binding signal is 0.844 RPM ratio (pull-down/input).
The figure for “GATGATTGTTCTCCCAGCTGATGAATTTATTTACTCGAGTAAACAAATTTTCCTAATCTTTCTGTTCAAGCGCCATCTAC” is 2.5 RPM ratio (pull-down/input).
